Assay results taken from PubChem BioAssay (Tox21).
Records with an inconclusive call do not appear. The source made the active and inactive calls. Unless noted, the call rests on the fitted dose curve.

Experiments:
[1] = Nuclear factor erythroid 2-related factor 2/antioxidant responsive element (Nrf2/ARE) small molecule agonists: qHTS cell viability counter screen in human keratinocytes (AID 1919968; active means well fitted curve in the direction sought with a large enough effect in the repeat runs; an effect the other way counts as inactive or inconclusive; further: nearly all actives have a fitted effect of over 55% in size)
Method in brief: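 In human HaCaT keratinocytes stably expressing an ARE-driven luciferase, compound exposure lasted 23 h at 37 C under 5% CO2. Viable cells are quantified with a protease-based fluorogenic reagent (CellTiter-Fluor) read 1 h after addition.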

[2] = Nuclear factor erythroid 2-related factor 2/antioxidant responsive element (Nrf2/ARE) small molecule agonists: luciferase reporter gene qHTS assay in human keratinocytes (AID 1919969); further: nearly all actives have a fitted effect of over 35% in size
[3] = molecular target: Gonadotropin-releasing hormone receptor (Homo sapiens) (UniProt P30968); experiment: Human gonadotropin-releasing hormone receptor (GnRHR) small molecule agonists, calcium flux assay in GnRHR-HEK293 cells (AID 1920063); further: nearly all actives have a fitted effect of over 35% in size
Method in brief: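 Intracellular calcium rise is the read-out: engineered human GnRHR HEK293 cells, dye-loaded, are exposed to DMSO-dissolved compounds and fluorescence at Ex/Em 480/540 is tracked for 3 min.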

[4] = molecular target: KiSS-1 receptor (Homo sapiens) (UniProt Q969F8); experiment: Human kisspeptin (KISS1R) small molecule agonists, calcium flux assay in KISS1R-HEK293 cells (AID 1920064; active means well fitted curve in the direction sought with a large enough effect in the repeat runs; an effect the other way counts as inactive or inconclusive)
Method in brief: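 Concentration-response testing used 15 concentrations in triplicate on human KISS1R-expressing HEK293 cells. Calcium-dependent fluorescence (Ex/Em 480/540) was followed kinetically for 3 min after compound transfer.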

[5] = G protein-coupled receptor (GPCR) small molecule agonists, calcium flux assay: HEK293 wild type cell line counter screen (AID 1920065)
Method in brief: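 Fluorescence intensity signals activation. After overnight (18 h) culture and a 1 h calcium dye load at 37 C, compounds are added by pin tool and the plate read at 480/540 nm for 3 min in 1 s steps.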

[6] = p53 small molecule agonists, cell-based qHTS assay with human liver microsomes (AID 1963577);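 further: p53 response element beta-lactamase reporter cells with liver microsomes plus NADPH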
Method in brief: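 16 h, 37 C exposure of p53RE-bla cells to compounds with human liver microsomes and NADPH (0.5 mg/mL final each); detection via LiveBLAzer mixture, 2 h dark at room temperature.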

[7] = p53 small molecule agonists, cell-based qHTS assay with rat liver microsomes (AID 1963578)
Method in brief: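 With rat liver microsomes and NADPH present (0.5 mg/mL final each), p53RE-bla cells are treated with compound for 16 h at 37 C. LiveBLAzer detection mixture is then applied for 2 h at room temperature in the dark.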

[8] = p53 small molecule agonists, cell-based qHTS assay with human liver microsomes: qHTS cell viability counter screen (AID 1963579); further: nearly all actives have a fitted effect of over 45% in size
Method in brief: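 In this multiplexed counter screen, the reporter plates were subsequently treated with CellTiter-Glo so that cell viability, reflected by luminescence, could be recorded for p53RE-bla cells dosed 16 h with compounds under microsomal activation (HLM and NADPH).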

[9] = p53 small molecule agonists, cell-based qHTS assay with rat liver microsomes: qHTS cell viability counter screen (AID 1963580); further: nearly all actives have a fitted effect of over 45% in size
Method in brief: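 Cytotoxicity counter screen: intracellular ATP read by CellTiter-Glo luminescence in the p53 reporter wells. HCT-116 p53RE-bla cells were treated for 16 h at 37 C alongside rat liver microsomes and NADPH, each 0.5 mg/mL final.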

[10] = p53 small molecule agonists, cell-based qHTS assay: qHTS cell viability counter screen (AID 1963581); further: nearly all actives have a fitted effect of over 45% in size
Method in brief: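 Luminescence from CellTiter-Glo, reflecting ATP content, serves as the cytotoxicity measure; it is taken after the 2 h reporter substrate step in HCT-116 p53RE-bla cells dosed for 16 h at 37 C.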

[11] = p53 small molecule agonists, cell-based qHTS assay (AID 1963582; active means well fitted activation curve with a large enough effect in the signal ratio in the repeat runs, not every such curve was filed as active; the % refers to the signal ratio)
Method in brief: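 After plating, p53RE-bla cells sat 5 h in the incubator; compounds or DMSO vehicle were pinned in; a 16 h incubation at 37 C followed; FRET substrate was added and, 2 h later at RT, fluorescence was measured.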

[12] = molecular target: 5-hydroxytryptamine receptor 2A (Homo sapiens) (UniProt P28223); experiment: 5-hydroxytryptamine receptor 2A (HTR2A) small molecule agonists, cell-based qHTS assay (AID 1963587); further: nearly all actives have a fitted effect of over 30% in size
Method in brief: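 Kinetic calcium-flux fluorescence (2 min, 1 sec intervals) after compound addition in agonist mode. HTR2A-CHO cells were cultured 18 h, then dye-loaded 1 h at 37 C.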

[13] = molecular target: Muscarinic acetylcholine receptor M1 (Homo sapiens) (UniProt P11229); experiment: Cholinergic receptor muscarinic 1 (CHRM1) small molecule antagonists, cell-based qHTS assay (AID 1963588); further: nearly all actives have a fitted effect of over 40% in size
Method in brief: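 Compounds were tested at 15 concentrations in three independent runs. Dye-loaded CHRM1-CHO cells were exposed 5 min at room temperature before stimulation by acetylcholine added at 50nM. Intracellular calcium was read kinetically on FDSS for 3 min.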

[14] = molecular target: Muscarinic acetylcholine receptor M1 (Homo sapiens) (UniProt P11229); experiment: Cholinergic receptor muscarinic 1 (CHRM1) small molecule agonists, cell-based qHTS assay (AID 1963589); further: nearly all actives have a fitted effect of over 35% in size
Method in brief: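 Fluorescent calcium dye reports M1 activation in stably transfected CHO cells. Compounds, 15 concentrations, added after 1 h dye loading at 37 C; kinetic reading at 1 sec intervals.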

[15] = cAMP Responsive Elements (CRE) small molecule agonists, cell-based qHTS assay (AID 1963590)
Method in brief: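 Compound exposure lasted 3 h at 37 C/5% CO2 in CRE-bla HEK 293T cells grown in assay medium with 10% dialyzed FBS and 25 mM HEPES. Reporter signal came from LiveBLAzer B/G FRET substrate, 2 h, room temperature.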

[16] = cAMP Responsive Elements (CRE) small molecule antagonists, cell-based qHTS assay (AID 1963591; active means well fitted inhibition curve with a large enough effect in the signal ratio in the repeat runs, not every such curve was filed as active; the % refers to the signal ratio)
Method in brief: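 Stimulation used NKH477 at a final 0.25 uM for 3 h in compound-treated CRE-bla HEK293T cells, seeded 18 h beforehand. Reporter activity was measured with LiveBLAzer B/G FRET substrate after 2 h at room temperature.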

[17] = molecular target: Beta-2 adrenergic receptor (Homo sapiens) (UniProt P07550); experiment: Adrenergic beta2 receptor (ADRB2) small molecule antagonists, cell-based qHTS assay (AID 1963592); further: series mostly up to about 92 µM; nearly all actives have a fitted effect of over 50% in size
Method in brief: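 Assay format: CHO-ADRB2 cells, 18-20hr seeding at 37C/5% CO2, then compound plus 1nM isoproterenol agonist mix for 0.5hr RT. Homogeneous time-resolved fluorescence cAMP detection after 1hr, expressed as 665/615 nm ratio.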

[18] = molecular target: Beta-2 adrenergic receptor (Homo sapiens) (UniProt P07550); experiment: Adrenergic beta2 receptor (ADRB2) small molecule agonists, cell-based qHTS assay (AID 1963593);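 further: CHO cells stably overexpressing human ADRB2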
Method in brief: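 CHO cells stably over-expressing ADRB2 were plated overnight at 37C, then dosed with compounds plus a stimulation mix containing 100uM IBMX and 25uM Ro-20-1724 for 0.5hr at room temperature. cAMP was measured by HTRF competition, 1hr.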

[19] = molecular target: D(2) dopamine receptor (Homo sapiens) (UniProt P14416); experiment: Dopamine D2 receptor (DRD2) small molecule agonists, cell-based qHTS assay (AID 1963594); further: nearly all actives have a fitted effect of over 35% in size
Method in brief: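 cAMP accumulation in DRD2-HEK293 cells measured by HTRF after 1 h detection; compounds added 10 min before NKH477 (200nM […]) forskolin-analogue stimulation, 30 min at room temperature, with Ro20-1724 present at 0.1 mM final.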

[20] = molecular target: D(2) dopamine receptor (Homo sapiens) (UniProt P14416); experiment: Dopamine D2 receptor (DRD2) small molecule antagonists, cell-based qHTS assay (AID 1963595; active means well fitted inhibition curve with a large enough effect in the signal ratio in the repeat runs, with a control signal flat; the % refers to the signal ratio)
Method in brief: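 Antagonist mode in DRD2-HEK293 cells: after compound addition with 0.1 mM Ro20-1724, cells received quinpirole (12 nM) and NKH477 (200 nM) for 30 min at room temperature; HTRF cAMP read after 1 h detection.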

Measured: Potency

Muscarinic acetylcholine receptor M1 (Homo sapiens), sequence (P11229 whole entry, looked up): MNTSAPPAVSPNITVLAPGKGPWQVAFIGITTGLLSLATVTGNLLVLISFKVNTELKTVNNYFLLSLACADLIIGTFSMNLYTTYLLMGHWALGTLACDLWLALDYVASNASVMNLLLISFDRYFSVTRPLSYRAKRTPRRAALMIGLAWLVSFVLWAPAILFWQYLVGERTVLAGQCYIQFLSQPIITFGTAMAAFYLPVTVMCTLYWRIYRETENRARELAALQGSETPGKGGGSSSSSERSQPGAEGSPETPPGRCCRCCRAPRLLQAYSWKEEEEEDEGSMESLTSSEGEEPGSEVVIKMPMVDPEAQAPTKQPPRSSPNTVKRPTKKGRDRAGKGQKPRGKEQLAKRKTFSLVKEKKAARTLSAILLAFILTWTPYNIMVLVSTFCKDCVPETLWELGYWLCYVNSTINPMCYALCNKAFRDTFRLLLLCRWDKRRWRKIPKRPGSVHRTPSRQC
D(2) dopamine receptor (Homo sapiens), sequence (P14416 whole entry, looked up): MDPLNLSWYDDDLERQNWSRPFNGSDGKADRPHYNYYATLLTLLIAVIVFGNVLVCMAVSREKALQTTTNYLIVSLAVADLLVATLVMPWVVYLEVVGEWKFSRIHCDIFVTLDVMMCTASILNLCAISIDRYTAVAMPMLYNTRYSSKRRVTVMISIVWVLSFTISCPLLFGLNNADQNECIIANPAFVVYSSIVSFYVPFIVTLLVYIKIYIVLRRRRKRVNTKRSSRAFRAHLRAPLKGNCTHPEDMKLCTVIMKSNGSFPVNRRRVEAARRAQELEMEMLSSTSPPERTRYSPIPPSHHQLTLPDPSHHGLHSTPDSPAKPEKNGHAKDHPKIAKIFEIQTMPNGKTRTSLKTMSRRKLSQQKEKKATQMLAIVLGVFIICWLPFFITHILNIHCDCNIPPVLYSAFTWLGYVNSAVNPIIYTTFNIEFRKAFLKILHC
KiSS-1 receptor (Homo sapiens), sequence (Q969F8 whole entry, looked up): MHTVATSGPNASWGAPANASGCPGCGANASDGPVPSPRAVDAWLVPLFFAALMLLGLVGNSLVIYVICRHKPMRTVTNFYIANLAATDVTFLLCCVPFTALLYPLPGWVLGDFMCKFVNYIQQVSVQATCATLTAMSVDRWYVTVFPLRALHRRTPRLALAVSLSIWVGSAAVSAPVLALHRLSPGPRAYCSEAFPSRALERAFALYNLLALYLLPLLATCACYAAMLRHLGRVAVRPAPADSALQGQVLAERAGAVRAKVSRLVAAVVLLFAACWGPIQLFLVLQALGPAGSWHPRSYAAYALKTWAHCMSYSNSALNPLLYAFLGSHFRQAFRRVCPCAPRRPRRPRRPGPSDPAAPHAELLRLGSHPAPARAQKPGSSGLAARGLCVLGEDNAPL
5-hydroxytryptamine receptor 2A (Homo sapiens), sequence (P28223 whole entry, looked up): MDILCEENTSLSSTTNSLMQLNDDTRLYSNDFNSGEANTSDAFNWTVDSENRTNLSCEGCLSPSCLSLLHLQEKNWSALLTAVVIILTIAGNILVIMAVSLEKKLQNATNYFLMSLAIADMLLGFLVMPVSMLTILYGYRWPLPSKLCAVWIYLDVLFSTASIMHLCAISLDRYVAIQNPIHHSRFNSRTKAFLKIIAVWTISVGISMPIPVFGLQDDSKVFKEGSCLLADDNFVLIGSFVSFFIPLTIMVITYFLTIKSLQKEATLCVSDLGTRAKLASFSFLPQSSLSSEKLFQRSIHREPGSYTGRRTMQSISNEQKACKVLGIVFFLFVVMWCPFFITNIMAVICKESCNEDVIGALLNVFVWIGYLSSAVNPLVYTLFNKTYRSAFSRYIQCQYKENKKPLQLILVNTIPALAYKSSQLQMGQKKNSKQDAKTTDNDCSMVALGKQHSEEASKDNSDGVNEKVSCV
Beta-2 adrenergic receptor (Homo sapiens), sequence (P07550 whole entry, looked up): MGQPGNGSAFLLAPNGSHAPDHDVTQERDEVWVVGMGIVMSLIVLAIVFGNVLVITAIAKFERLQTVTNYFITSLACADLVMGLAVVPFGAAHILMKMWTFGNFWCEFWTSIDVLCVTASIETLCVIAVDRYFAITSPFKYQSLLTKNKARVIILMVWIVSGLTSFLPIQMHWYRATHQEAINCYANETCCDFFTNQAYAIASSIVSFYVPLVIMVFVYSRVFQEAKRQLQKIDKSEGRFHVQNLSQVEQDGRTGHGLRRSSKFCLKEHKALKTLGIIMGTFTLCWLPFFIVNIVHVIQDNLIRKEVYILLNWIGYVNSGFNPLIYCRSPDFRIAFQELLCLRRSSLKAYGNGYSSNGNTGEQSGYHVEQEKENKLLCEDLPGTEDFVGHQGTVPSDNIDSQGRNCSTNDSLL
Gonadotropin-releasing hormone receptor (Homo sapiens), sequence (P30968 whole entry, looked up): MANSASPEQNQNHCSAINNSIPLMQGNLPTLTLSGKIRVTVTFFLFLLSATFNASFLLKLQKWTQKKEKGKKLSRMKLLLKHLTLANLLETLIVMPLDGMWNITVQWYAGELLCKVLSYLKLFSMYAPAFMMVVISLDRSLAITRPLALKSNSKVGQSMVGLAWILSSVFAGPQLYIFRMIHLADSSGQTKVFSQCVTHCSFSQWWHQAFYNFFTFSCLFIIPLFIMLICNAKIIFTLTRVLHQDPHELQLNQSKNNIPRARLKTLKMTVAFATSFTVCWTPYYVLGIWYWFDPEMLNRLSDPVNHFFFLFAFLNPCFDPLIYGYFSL

O=S(=O)(O)c1cc(O)c(O)c(S(=O)(=O)O)c1
inactive: all assays above

NC(=O)c1ccc(N)cc1
inactive: all assays above

Cc1ncsc1CCO
inactive: all assays above

NC(=O)Cc1cccc2ccccc12
not listed: [18] | [20]
inactive: all other assays above

CCCO[Si](OCCC)(OCCC)OCCC
not listed: [12]
inactive: all other assays above

CC(O)Cn1cnc2c1c(=O)n(C)c(=O)n2C (stereo unspecified)
not listed: [12]
inactive: all other assays above

CCCCCCCCCOS(=O)(=O)O
not listed: [12]
inactive: all other assays above

CC(C)(C)NC(N)=O
not listed: [18]
inactive: all other assays above

O=[N+]([O-])c1ccc(CCO)cc1
not listed: [12] | [18]
inactive: all other assays above

OCc1ccccc1O
not listed: [12]
inactive: all other assays above

CCCOCCOCCOCCO
inactive: all assays above

CCc1ccc(C)nc1
not listed: [12]
inactive: all other assays above

CC1=CCC(=O)O1
not listed: [12] | [18] | [19]
inactive: all other assays above

CC1=CCC(C(C)C)=CC1
not listed: [18]
inactive: all other assays above
